ChEMBL document CHEMBL3988442, “University of Dundee, Small-Polar-MMV Screening Library” (2021)
“And” between values parts separate entries of the source, which are not always exact repeats. Equal values may be shown once. For part of these data: Potency and affinity values are given separately.

How the values were obtained:
Parameters in all cases: scale not given: direction of the effect not stated beside the values
[1] = target: Protein translocase subunit SecA (Escherichia coli (strain K12)) (UniProt P10408); experiment: Assay to Identify E. coli SecA ATPase Inhibitors; format: functional; details: 30 µM
[2] = target: T1, Ubiquitin-activating enzyme e1, putative (Leishmania donovani (strain BPK282A1)) (UniProt E9BSI1); experiment: Leishmania donovani Ubiquitin Activating Enzyme (LdE1); format: functional; details: 30 µM
T1 sequence (whole entry): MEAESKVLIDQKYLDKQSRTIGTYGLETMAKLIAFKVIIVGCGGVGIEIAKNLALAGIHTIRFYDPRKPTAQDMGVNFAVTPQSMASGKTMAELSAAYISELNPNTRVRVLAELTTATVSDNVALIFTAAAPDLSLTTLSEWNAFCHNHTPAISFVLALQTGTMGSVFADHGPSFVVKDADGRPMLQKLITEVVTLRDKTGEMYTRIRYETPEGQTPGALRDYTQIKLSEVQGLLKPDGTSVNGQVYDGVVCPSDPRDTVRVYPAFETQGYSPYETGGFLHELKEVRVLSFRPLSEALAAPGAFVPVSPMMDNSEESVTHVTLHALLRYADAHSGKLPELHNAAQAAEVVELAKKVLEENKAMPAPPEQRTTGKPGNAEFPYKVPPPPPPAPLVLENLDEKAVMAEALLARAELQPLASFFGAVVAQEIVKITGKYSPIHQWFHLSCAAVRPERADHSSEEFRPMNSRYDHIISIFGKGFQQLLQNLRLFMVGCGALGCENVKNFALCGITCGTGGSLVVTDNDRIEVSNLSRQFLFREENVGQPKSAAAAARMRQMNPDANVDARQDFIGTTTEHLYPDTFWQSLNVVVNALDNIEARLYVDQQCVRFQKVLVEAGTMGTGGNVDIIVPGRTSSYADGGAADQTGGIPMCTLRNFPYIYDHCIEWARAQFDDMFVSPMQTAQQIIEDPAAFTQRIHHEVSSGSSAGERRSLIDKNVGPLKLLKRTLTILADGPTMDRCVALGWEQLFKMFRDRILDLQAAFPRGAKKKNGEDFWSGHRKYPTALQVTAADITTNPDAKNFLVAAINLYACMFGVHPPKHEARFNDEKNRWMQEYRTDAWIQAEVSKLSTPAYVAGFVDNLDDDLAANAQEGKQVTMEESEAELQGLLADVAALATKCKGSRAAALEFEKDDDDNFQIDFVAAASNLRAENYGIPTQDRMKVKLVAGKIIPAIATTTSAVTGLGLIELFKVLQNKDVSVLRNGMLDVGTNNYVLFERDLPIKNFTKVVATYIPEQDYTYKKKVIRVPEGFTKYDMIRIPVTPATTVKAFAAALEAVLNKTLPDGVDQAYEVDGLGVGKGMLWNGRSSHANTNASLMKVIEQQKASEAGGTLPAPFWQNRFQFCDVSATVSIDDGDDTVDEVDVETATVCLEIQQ

[3] = target: AMP-activated protein kinase, AMPK (Homo sapiens) (UniProt P54646+O43741+P54619+Q9UGJ0+Q9Y478+Q13131+Q9UGI9); experiment: AMP-dependent Kinase enzyme assay. An in vitro enzyme assay that detects ADP turnover that is directly proportional to AMPK activity. This uses naive AMPK that is activated during the assay with MK-8722; format: functional; details: 30 µM
[4] = target: Sialic acid-binding Ig-like lectin 9 (Homo sapiens) (UniProt Q9Y336); experiment: Hs-Siglec9 ALPHAscreen SOP 20170721; details: 10 µM
Trypanosoma cruzi = experiment: Trypanosoma cruzi phosphomannomutase and mannose-1-phosphate guanylyltransferase assay; format: functional; details: 10 µM
[5] = target: T2, Arginase-2, mitochondrial (Homo sapiens) (UniProt P78540); experiment: in vitro enzyme assay to detect the production of urea directly proportional to the activity of Arginase II; format: functional; also: in the data most compounds retested in dose-response had high values
T2 sequence (whole entry): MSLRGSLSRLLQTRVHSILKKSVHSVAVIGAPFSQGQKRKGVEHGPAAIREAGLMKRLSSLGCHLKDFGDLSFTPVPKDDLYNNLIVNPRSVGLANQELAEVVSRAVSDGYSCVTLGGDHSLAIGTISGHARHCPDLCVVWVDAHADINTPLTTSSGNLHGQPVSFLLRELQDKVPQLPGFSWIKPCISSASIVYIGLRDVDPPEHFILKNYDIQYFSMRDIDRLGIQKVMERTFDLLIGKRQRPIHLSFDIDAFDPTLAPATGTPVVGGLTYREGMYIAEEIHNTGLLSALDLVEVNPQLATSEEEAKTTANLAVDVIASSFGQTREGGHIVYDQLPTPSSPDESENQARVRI

[6] = target: T3, Proteasome subunit beta (Trypanosoma cruzi) (UniProt O96673); experiment: Trypanosoma cruzi proteasome chymotrypsin-like activity (TcProtChymo) assay.; also: in the data most compounds retested in dose-response had high values; format: functional; details: 9.37 µM
T3 sequence (whole entry): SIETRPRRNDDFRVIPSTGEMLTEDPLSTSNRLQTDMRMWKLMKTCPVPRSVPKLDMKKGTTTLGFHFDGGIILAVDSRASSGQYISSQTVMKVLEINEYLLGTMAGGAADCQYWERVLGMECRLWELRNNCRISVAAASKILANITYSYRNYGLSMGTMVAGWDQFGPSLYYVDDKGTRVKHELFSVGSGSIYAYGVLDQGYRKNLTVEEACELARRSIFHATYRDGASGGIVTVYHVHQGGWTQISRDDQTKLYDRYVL

Homo sapiens = organism: Homo sapiens; experiment: To identify inhibition of the IFN signalling (Jak-Stat) pathway via expression of an eGFP reporter gene under the control of an IFN-stimulated response element (ISRE) containing MxA promoter.; format: functional; details: 30 µM
[7] = target: T4, Tyrosyl-tRNA synthetase, putative (Trypanosoma cruzi (strain CL Brener)) (UniProt Q4DSP6); experiment: Trypanosoma cruzi tyrosyl tRNA synthetase (TcYRS) _High Tyrosine SOP; format: functional; details: 30 µM; also: in the data most compounds retested in dose-response had high values
T4 sequence (whole entry): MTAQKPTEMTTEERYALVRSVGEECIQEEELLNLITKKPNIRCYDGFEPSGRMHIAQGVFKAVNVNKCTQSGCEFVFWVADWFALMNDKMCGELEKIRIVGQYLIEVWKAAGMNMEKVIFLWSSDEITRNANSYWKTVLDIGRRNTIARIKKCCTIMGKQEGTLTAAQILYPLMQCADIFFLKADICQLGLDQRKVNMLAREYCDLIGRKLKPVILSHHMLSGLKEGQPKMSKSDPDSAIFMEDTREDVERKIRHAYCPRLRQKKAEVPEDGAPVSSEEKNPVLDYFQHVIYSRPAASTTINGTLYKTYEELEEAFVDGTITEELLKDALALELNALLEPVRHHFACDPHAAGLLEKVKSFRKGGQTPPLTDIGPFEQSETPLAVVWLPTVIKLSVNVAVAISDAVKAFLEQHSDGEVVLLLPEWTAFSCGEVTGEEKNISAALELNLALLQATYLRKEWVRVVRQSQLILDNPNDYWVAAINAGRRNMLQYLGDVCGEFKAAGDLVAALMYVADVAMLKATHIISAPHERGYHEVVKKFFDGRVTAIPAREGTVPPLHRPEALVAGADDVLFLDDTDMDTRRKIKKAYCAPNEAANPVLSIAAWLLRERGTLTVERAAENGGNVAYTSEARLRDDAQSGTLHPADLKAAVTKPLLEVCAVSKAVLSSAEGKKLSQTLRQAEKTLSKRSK

[8] = target: T4, Tyrosyl-tRNA synthetase, putative (Trypanosoma cruzi (strain CL Brener)); experiment: Trypanosoma cruzi tyrosyl tRNA synthetase (TcYRS) SOP; format: functional; details: 30 µM
[9] = target: Chromo domain-containing protein 1 (Saccharomyces cerevisiae (strain ATCC 204508 / S288c) (Baker's yeast)) (UniProt P32657); experiment: ScCHD-1 Enzyme Inhibition Assay; format: functional; details: 30 µM; also: in the data most compounds retested in dose-response had high values
N/A = experiment: Trypanosoma cruzi proteasome luciferase counter-screen; format: functional; details: 9.37 µM

Chain of Chromo domain-containing protein 1 (Saccharomyces cerevisiae (strain ATCC 204508 / S288c) (Baker's yeast)) (P32657 whole entry, the tested form may be a part): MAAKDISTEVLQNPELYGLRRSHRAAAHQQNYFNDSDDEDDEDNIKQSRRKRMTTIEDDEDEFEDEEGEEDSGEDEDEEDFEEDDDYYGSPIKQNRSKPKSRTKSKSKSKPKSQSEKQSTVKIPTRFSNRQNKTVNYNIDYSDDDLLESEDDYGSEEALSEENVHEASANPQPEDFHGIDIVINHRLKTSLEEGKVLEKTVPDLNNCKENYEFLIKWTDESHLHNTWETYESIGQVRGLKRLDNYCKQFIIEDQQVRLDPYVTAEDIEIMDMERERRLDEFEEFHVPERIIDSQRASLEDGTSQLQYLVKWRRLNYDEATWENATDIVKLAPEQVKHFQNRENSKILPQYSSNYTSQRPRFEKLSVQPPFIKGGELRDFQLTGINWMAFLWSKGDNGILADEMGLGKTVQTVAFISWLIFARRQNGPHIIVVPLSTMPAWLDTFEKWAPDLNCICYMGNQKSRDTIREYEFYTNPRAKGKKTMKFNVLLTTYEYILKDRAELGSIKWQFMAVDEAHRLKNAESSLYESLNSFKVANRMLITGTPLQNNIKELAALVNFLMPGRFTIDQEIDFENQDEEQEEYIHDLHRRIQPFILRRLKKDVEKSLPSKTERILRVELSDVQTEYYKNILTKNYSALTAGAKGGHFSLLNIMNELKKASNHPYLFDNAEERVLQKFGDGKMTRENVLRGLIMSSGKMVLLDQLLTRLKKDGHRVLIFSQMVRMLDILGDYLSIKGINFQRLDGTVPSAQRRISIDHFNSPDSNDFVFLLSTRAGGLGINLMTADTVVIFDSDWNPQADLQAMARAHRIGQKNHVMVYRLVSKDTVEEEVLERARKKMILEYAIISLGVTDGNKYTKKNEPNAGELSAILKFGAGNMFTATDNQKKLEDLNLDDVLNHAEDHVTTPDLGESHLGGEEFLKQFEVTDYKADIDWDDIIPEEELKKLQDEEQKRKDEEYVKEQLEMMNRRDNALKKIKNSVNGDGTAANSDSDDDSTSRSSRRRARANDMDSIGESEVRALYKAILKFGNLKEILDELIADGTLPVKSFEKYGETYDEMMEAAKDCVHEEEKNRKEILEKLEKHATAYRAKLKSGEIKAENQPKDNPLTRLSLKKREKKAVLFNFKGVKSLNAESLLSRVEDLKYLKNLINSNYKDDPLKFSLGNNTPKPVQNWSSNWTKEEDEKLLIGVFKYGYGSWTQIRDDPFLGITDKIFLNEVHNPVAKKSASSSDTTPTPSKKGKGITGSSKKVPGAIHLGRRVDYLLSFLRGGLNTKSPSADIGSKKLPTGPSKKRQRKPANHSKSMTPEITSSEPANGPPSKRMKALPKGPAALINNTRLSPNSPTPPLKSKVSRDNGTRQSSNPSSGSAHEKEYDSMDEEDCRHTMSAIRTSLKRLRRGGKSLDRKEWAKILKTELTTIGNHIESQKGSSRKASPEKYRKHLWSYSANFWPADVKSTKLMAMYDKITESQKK
Chain of Protein translocase subunit SecA (Escherichia coli (strain K12)) (P10408 whole entry): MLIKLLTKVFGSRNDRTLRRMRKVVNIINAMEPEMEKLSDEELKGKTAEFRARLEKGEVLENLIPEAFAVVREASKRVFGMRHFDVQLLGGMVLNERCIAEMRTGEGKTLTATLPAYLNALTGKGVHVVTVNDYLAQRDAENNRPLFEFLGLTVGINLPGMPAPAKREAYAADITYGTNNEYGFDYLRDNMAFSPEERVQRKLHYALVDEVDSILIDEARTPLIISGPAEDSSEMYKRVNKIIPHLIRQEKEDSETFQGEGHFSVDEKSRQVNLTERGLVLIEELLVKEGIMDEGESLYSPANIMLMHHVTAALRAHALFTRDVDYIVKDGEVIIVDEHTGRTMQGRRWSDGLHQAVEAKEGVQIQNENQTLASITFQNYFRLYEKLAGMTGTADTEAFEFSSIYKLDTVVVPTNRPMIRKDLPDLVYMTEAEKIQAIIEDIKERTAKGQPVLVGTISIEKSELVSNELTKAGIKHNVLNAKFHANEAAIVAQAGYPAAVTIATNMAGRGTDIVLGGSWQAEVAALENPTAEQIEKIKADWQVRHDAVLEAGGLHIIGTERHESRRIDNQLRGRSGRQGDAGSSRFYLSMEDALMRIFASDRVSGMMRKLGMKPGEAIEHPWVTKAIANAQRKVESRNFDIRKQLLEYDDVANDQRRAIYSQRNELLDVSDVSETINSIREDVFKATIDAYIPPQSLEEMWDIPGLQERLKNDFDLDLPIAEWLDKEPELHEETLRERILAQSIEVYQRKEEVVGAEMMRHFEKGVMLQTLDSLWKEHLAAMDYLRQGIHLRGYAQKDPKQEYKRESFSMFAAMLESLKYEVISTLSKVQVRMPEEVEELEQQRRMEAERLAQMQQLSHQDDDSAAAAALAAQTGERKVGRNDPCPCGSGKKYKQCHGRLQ
Chain of Sialic acid-binding Ig-like lectin 9 (Homo sapiens) (Q9Y336 whole entry): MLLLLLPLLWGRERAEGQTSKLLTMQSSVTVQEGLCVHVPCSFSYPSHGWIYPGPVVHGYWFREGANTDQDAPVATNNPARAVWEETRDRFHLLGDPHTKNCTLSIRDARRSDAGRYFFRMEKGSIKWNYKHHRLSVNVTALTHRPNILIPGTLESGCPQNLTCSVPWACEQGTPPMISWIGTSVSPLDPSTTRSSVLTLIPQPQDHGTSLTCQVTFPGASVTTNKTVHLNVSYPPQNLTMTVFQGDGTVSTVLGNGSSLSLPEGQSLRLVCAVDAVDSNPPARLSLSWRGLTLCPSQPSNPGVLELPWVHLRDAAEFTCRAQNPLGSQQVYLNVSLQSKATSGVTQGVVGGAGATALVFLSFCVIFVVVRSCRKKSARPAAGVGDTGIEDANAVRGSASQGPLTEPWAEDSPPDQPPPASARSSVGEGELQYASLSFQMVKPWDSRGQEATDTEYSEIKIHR

| Structure (SMILES) | Percent Effect [1] [%] | Percent Effect [2] [%] | Percent Effect [3] [%] | Percent Effect [4] [%] | Percent Effect (Trypanosoma cruzi) [%] | Percent Effect ([5]; 30 µM) [%] | Percent Effect ([5]; 33.3 µM) [%] | Percent Effect [6] | Percent Effect (Homo sapiens) [%] | Percent Effect [7] [%] | Percent Effect [8] [%] | Percent Effect [9] [%] | Percent Effect (N/A) |
| --- | --- | --- | --- | --- | --- | --- | --- | --- | --- | --- | --- | --- | --- |
| CN(C)CCCNC(=O)c1cc(Br)c2c(c1)OCCO2 | -3.75 | 5.33 | -4 | 10 | 3.6 | -0.54 | 18.2 | 6.28% | -10 | 4.92 | 18.5 | -7.32 | – |
| Cc1cc(C(=O)N2CCC3(CCCN(CC4CC4)C3=O)C2)c(C)n1C (configuration not stated) | -5.53 | 5.48 | -5.43 | 6.36 | 0.794 | – | -4.39 | 49.3% and 56.6% and 47.8% | 10.3 | 20.8 | 28.4 | -1.72 | 11% and 8.3% |
| CC1CCN(S(=O)(=O)c2cccn(CC(=O)N3CCOCC3)c2=O)CC1 | -2.79 | 9.33 | 5.14 | 0.129 | -4.91 | 3.78 | -3.7 | 7.02% | 0.032 | 1.06 | 2.56 | -7.85 | – |
| COc1ccc(Cl)cc1C(=O)N1CCOC2(CNCCOC2)C1 (configuration not stated) | -5.73 | -2.7 | 0.241 | -0.752 | -3.86 | – | -1.43 | 7.59% and 10.9% and 31.4% | -6.05 | 2.65 | 4.88 | -2.64 | 12.4% and 13.6% |
| CC(=O)NC(C)CC(=O)NCc1cccnc1Oc1ccccc1C (configuration not stated) | -2.11 | 9.72 | -0.172 | -2.33 | -1.26 | 1.62 | 6.18 | 11.6% | -9.66 | 8.42 | 12.8 | -3.08 | – |
| COc1ccc(CN2C[C@@H](N(C)Cc3ccco3)[C@H]3OCCC[C@H]32)cc1 | -4.13 | 5.33 | 8.07 | 3.01 | -5.71 | -8.11 | 0.699 | 11% | 9.72 | 3.19 | 8.97 | -3.71 | – |
| O=c1[nH]c2c(c(=O)n1C1CCCCC1)CCC2NCCc1ccccc1 (configuration not stated) | -2.86 | 1.33 | -8.89 | 6.39 | 2.75 | 1.62 | -3.35 | 2.22% | -14.6 | -3.17 | 0 | -3.17 | – |
| COCCC(=O)N1CCC2(COCc3c(C)nc(NCC4CC4)nc32)C1 (configuration not stated) | -1.4 | 13.3 | 11.3 | 1.42 | -5.32 | 4.87 | -3.03 | 15.4% | 4.83 | 1.06 | 11.5 | -2.58 | – |
| Cn1cc(CN(Cc2ccccc2)CC(O)c2cccs2)cn1 (configuration not stated) | -2.22 | 2.7 | -1.93 | 9.64 | 7.14 | 7.03 | -1.74 | 7.81% | 1.28 | -1.07 | -13.6 | -8.54 | – |
| CNC(=O)c1cnc(/C=C/c2ccc(OC)c(O)c2)s1 | -3.24 | 5.41 | 32.5 | -3.93 | -5.27 | – | 2.08 | 31.5% and 31.2% and 35.7% | 16.4 | 3.96 | 6.1 | -1.59 | 10.7% and 15.6% |
| O=C(Cn1nc2c(cc1=O)CCCC2)N[C@@H](Cc1ccccc1)C(=O)O | 0.621 | 9.33 | 0.52 | -1.3 | 0.197 | 0.54 | 0.88 | 16.1% | 24.4 | 5.29 | 12.8 | -9.91 | – |
| c1cc(OCc2ccc3c(c2)OCCO3)ccc1CNC1CC1 | 5.92 | 0 | 13.6 | -13.3 | -7.3 | – | -5.92 | 91.2% and 90% and 88.4% | 23 | -2.13 | 5.2 | -5.94 | 63.7% and 65.3% |
| Cc1ccc(C)c(C(NC(=O)C2CC2)c2cccnc2)c1 (configuration not stated) | 0.279 | 18.2 | -0.34 | -7.55 | 4.24 | – | -1.94 | 32.4% and 20.1% and 20.4% | 6.26 | 4.23 | 8.97 | -10.3 | 21.2% and 15.5% |
| CC(C)c1n[nH]c(C(=O)Nc2cc[nH]n2)c1Br | -6.13 | 5.06 | 24.9 | 3.44 | -4.25 | – | -3.8 | 74% and 65.8% and 74.1% | 24.7 | -0.493 | 1.27 | -0.338 | 41.2% and 40.1% |
| COc1ccc(C2SC(C)=Nc3c2c(=O)[nH]n3C2CCCCC2)cc1O (configuration not stated) | 1.71 | 17.3 | 0.637 | -1.4 | 0.786 | -3.78 | -25.2 | 15.3% | 39.9 | 43.4 | 48.7 | -12.8 | – |
| O=C(NC1CCC1)[C@@H]1CCO[C@@H]2CCN(CCc3ccccc3)C[C@H]21 | -2.5 | 16.2 | -6.69 | -3.15 | 4.3 | 8.11 | 14.6 | 22.7% | 12 | 8.91 | 18.3 | -3.4 | – |
